From PubChem BioAssay AID1159580 (chemical genetic matrix, 2015)
Where “and” joins values, the source holds several entries; their conditions need not be identical. Equal values may be shown once. The whole screen tested about 5,500 compounds, of which about 2,000 (36%) were called active. About 18% were inconclusive and are not listed. Rule as the data show it: active = normalized growth mostly below about 0.91 (no sharp cut-off); inconclusive = no clear call, values can overlap the other calls; inactive = mostly above about 0.92. Some of the results follow.

Assay: chemical genetic growth profiling, strain panel (AID 1159580);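 also: tested at 20 µM; growth read once vehicle control cultures reached saturation at 30 °C; 1 = growth at the plate median or of vehicle wells; lower values mean less growth of the strain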
Conditions: S. cerevisiae deletion strains, growth OD

Measured: normalized growth

CN(C)CCC=C1c2ccccc2C=Cc2ccccc21
active: locus YAL021C, strain ccr4, hits give low values 0.893 | locus YAL026C, strain drs2, hits give low values 0.901 | locus YDR137W, strain rgp1, hits give low values 1.18 [resistant]
inactive: locus YAL013W, strain DEP1, hits give low values 0.995 | locus YAL030W, strain snc1, hits give low values 0.982 | locus YAL040C, strain CLN3, hits give low values 1.07 | locus YBL061C, strain skt5, hits give low values 0.995 | locus YBR009C, strain hhf1, hits give low values 0.99 | locus YBR021W, strain FUR4, hits give low values 0.958 | locus YBR023C, strain chs3, hits give low values 0.978 | locus YBR171W, strain sec66, hits give low values 1 | locus YBR229C, strain ROT2, hits give low values 0.995 | locus YBR231C, strain swc5, hits give low values 0.997 | locus YBR279W, strain paf1, hits give low values 0.979 | locus YCL011C, strain gbp2, hits give low values 0.984 | locus YCL016C, strain dcc1, hits give low values 0.954 | locus YCL029C, strain bik1, hits give low values 1 | locus YCL061C, strain MRC1 (second series), hits give low values 0.999 | locus YCL061C, strain MRC1, hits give low values 0.992 | locus YCL069W, strain vba3, hits give low values 0.993 | locus YCR088W, strain abp1, hits give low values 0.998 | locus YDL005C, strain med2, hits give low values 0.991 | locus YDL035C, strain GPR1, hits give low values 0.954 | locus YDL040C, strain nat1, hits give low values 0.967 | locus YDL074C, strain BRE1, hits give low values 0.956 | locus YDL101C, strain DUN1, hits give low values 1.02 | locus YDL134C, strain PPH21, hits give low values 0.996 | locus YDL185W, strain tfp1, hits give low values 0.949 | locus YDL192W, strain arf1, hits give low values 0.988 | locus YDR001C, strain nth1, hits give low values 0.983 | locus YDR069C, strain doa4, hits give low values 0.918 | locus YDR101C, strain arx1, hits give low values 1.05 | locus YDR150W, strain NUM1, hits give low values 0.987 | locus YDR159W, strain sac3, hits give low values 1 | locus YDR162C, strain NBP2, hits give low values 0.95 | locus YDR195W, strain ref2 1.05 | locus YDR297W, strain sur2, hits give low values 0.971 | locus YDR318W, strain mcm21, hits give low values 0.982 | locus YDR334W, strain swr1, hits give low values 0.958 | locus YDR335W, strain msn5, hits give low values 0.969 | locus YDR388W, hits give low values 0.959 | locus YDR392W, strain spt3, hits give low values 0.988 | locus YDR502C, strain sam2, hits give low values 0.996 | locus YEL003W, strain gim4, hits give low values 0.987 | locus YEL037C, strain rad23, hits give low values 1 | locus YEL061C, strain CIN8 (second series), hits give low values 0.982 | locus YEL061C, strain CIN8, hits give low values 0.99 | locus YER002W, strain NOP16, hits give low values 1.04 | locus YER015W, strain faa2, hits give low values 0.969 | locus YER016W, strain bim1, hits give low values 0.998 | locus YER110C, hits give low values 0.984 | locus YER111C, strain swi4, hits give low values 0.993 | locus YER155C, strain BEM2 (second series), hits give low values 0.967 | locus YER155C, strain BEM2, hits give low values 1.02 | locus YER167W, strain BCK2, hits give low values 0.999 | locus YFR010W, strain ubp6, hits give low values 0.95 | locus YGL078C, strain dbp3, hits give low values 0.985 | locus YGL086W, strain mad1, hits give low values 1.01 | locus YGL167C, strain pmr1, hits give low values 0.976 | locus YGL173C, strain kem1, hits give low values 1 | locus YGL227W, strain vid30, hits give low values 0.97 | locus YGL240W, strain doc1, hits give low values 1.02 | locus YGL248W, strain PDE1, hits give low values 0.998 | locus YGL253W, strain hxk2, hits give low values 0.988 | locus YGR135W, strain pre9, hits give low values 0.919 | locus YGR252W, strain gcn5, hits give low values 0.904 | locus YHR013C, strain ard1, hits give low values 0.945 | locus YHR027C, strain rpn1, hits give low values 0.953 | locus YHR030C, strain SLT2, hits give low values 0.983 and 1.01 | locus YHR079C, strain IRE1 (second series), hits give low values 0.984 | locus YHR079C, strain IRE1, hits give low values 1.02 | locus YHR094C, strain hxt1, hits give low values 0.99 | locus YHR129C, strain ARP1, hits give low values 0.993 | locus YHR142W, strain chs7, hits give low values 0.959 | locus YHR200W, strain rpn10, hits give low values 0.998 | locus YIL066C, strain RNR3, hits give low values 0.974 | locus YIL073C, strain SPO22, hits give low values 0.94 | locus YIL125W, strain kgd1, hits give low values 1.02 | locus YIR030C, strain dcg1, hits give low values 0.988 | locus YJL092W, strain hpr5, hits give low values 0.98 | locus YJL095W, strain BCK1 (second series), hits give low values 0.98 | locus YJL095W, strain BCK1, hits give low values 0.903 and 1.02 | locus YJL115W, strain asf1, hits give low values 0.951 | locus YJL129C, strain trk1, hits give low values 1.01 | locus YJL134W, strain LCB3, hits give low values 0.988 | locus YJL154C, strain vps35, hits give low values 0.979 | locus YJL164C, strain tpk1, hits give low values 0.998 | locus YJL166W, strain qcr8, hits give low values 0.996 | locus YJL187C, strain SWE1 (second series), hits give low values 1.01 | locus YJR043C, strain POL32, hits give low values 1.04 | locus YJR066W, strain TOR1, hits give low values 0.956 | locus YJR075W, strain HOC1, hits give low values 0.982
